Screening data: PubChem BioAssay, Broad Institute
Only a selection was taken, and hits are over-represented in it overall.
IDE exosite FP = exo-site inhibitors of human insulin-degrading enzyme | P14735 | purified IDE, FL-6b probe fluorescence polarization; hits give low values | z-score at 20 µM | hit rate 6.3% among 17,000 | AID 1259349;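 active = z-score of -3 or lower, meaning strong loss of probe binding signal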;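 note: His-tagged human IDE residues 42-1019 made in E. coli with 30 nM FL-6b probe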
Target sequence (P14735 42-1019 limits assumed): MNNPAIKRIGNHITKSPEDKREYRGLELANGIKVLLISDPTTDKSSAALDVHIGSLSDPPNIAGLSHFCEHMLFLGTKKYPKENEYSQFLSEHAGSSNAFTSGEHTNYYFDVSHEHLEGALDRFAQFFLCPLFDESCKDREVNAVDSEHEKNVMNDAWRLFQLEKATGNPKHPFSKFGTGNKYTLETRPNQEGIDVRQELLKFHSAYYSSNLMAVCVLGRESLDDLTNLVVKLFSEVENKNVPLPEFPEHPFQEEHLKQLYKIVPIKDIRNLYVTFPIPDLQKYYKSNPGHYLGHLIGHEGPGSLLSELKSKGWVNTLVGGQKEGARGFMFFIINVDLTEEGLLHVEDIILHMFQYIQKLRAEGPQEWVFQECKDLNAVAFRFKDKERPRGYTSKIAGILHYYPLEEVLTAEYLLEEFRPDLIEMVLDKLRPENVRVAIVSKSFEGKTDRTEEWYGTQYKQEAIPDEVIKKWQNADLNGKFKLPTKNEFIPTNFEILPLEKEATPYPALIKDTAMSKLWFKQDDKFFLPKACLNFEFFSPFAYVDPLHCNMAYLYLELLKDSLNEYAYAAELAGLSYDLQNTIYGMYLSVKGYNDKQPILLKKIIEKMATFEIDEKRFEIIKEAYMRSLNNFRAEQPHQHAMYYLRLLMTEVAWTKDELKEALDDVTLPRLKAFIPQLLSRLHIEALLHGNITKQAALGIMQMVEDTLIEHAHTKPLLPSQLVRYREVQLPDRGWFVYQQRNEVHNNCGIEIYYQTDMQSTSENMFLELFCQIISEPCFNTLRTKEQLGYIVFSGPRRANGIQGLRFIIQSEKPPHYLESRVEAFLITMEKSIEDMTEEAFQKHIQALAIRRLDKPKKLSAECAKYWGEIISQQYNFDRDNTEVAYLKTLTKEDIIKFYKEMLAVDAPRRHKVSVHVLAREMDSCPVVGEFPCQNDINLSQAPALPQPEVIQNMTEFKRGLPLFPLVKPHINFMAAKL
Numbers stand for hits; i = inactive; ! = a repeat was not active.

SMILES | IDE exosite FP
COc1ccc(-c2ccc([C@H]3[C@H]4CN(C(=O)Cc5ccccn5)CC(=O)N4[C@H]3CO)cc2)cc1 | i
O=C(Cc1ccccn1)N1CC(=O)N2[C@@H](CO)[C@H](c3ccc(-c4ccc(F)cc4)cc3)[C@@H]2C1 | i
COc1cccc(C(=O)Nc2ccc3c(c2)OC[C@H](C)N(CCc2ccccc2)C[C@@H](C)[C@@H](OC)CN(C)C3=O)c1 | i
COc1cccc(-c2ccc([C@@H]3[C@H]4CN(C(=O)NC(C)C)CC(=O)N4[C@H]3CO)cc2)c1 | -11.8
O=C(C1CCOCC1)N1CC(=O)N2[C@H](CO)[C@H](c3ccc(Br)cc3)[C@H]2C1 | i
CC=Cc1ccc2n(c1=O)C[C@H]1[C@H](CO)[C@@H](C(=O)NCCc3cn(C)cn3)[C@@H]2N1C(=O)C1CCC1 (mixture of isomers) | i
C[C@@H]1CN([C@@H](C)CO)C(=O)c2c(c3ccccc3n2C)-c2ccccc2CO[C@H]1CN(C)C(=O)[C@H](Cc1ccccc1)N(C)C | i
CC(C)CC#Cc1ccc([C@H]2[C@@H](CO)N3C(=O)CN(C(=O)Nc4cc(F)ccc4F)C[C@H]23)cc1 | i
O=C(C[C@@H]1CC[C@H]2[C@@H](COC[C@@H](O)CN2C(=O)c2ccc(F)cc2)O1)N1CCCCC1 | i
COc1ccccc1-c1ccc([C@H]2[C@H]3CN(S(=O)(=O)c4cn(C)cn4)CCCCN3[C@H]2CO)cc1 | i
CN(C[C@H]1N[C@@H](CO)[C@H]1c1ccc(-c2cccc(F)c2)cc1)S(C)(=O)=O | i
COc1cccc(C(=O)Nc2ccc3c(c2)C(=O)N(C)[C@H]2CC[C@@H](CC(=O)N[C@@H](C)c4ccccc4)O[C@H]2CO3)c1 | -3.32
Cn1cnc(S(=O)(=O)N2CCCCN3[C@@H](CO)[C@H](c4ccc(C#CC5CCCC5)cc4)[C@@H]3C2)c1 | i
O=C(CN1CCOCC1)N1CCCCN2[C@H](CO)[C@H](c3ccc(Br)cc3)[C@@H]2C1 | i
CN1C(=O)c2cc(NC(=O)c3cscn3)ccc2OC[C@H]2O[C@H](CC(=O)N3CCOCC3)CC[C@H]21 | i
N#C[C@@H]1[C@@H](c2ccccc2)[C@@H](CO)N1C(=O)Cc1ccccn1 | i
N#C[C@@H]1[C@H](c2ccc(-c3ccccc3)cc2)[C@H](CO)N1C(=O)Cc1ccccc1 | i
O=C(C[C@H]1C[C@H]2c3cc(NC(=O)Nc4ccccc4F)ccc3O[C@H]2[C@@H](CO)O1)NCc1ccccn1 | i
Fc1ccc(F)c(CN2[C@@H]3CNC[C@H]2C3c2ccc(-c3ccccc3)cc2)c1 (stereo partly drawn) | i
CN1C(=O)c2cc(NC(=O)c3cccc(F)c3)ccc2OC[C@H]2O[C@H](CC(=O)NCC3CCCCC3)CC[C@@H]21 | i
COc1cccc(C(=O)Nc2ccc3c(c2)C(=O)N(C)[C@@H]2CC[C@H](CC(=O)N[C@@H](C)c4ccccc4)O[C@@H]2CO3)c1 | i
CN1CCCCN2[C@H](CO)[C@@H](c3ccc(-c4ccccc4)cc3)[C@@H]2C1 | i
Cc1ccccc1-c1ccc([C@@H]2[C@@H](CO)N3CCCCN(C(=O)CN4CCOCC4)C[C@@H]23)cc1 | -8
CCCNC(=O)N1[C@H](C#N)[C@@H](c2ccccc2-c2cccc(C)c2)[C@@H]1CO | i
CS(=O)(=O)N1[C@H](CO)[C@@H](c2ccc(-c3ccccc3F)cc2)[C@@H]1C#N | -3.1
SMILES | IDE exosite FP
O=C(c1ccccc1)N1CC(=O)N2[C@H](C1)[C@@H](c1ccc(-c3ccccc3)cc1)[C@@H]2CO | i
COc1cccc(-c2ccc([C@@H]3[C@@H](CO)N4C(=O)CN(C(=O)NC(C)C)C[C@@H]34)cc2)c1 | -14.4
O=C(C[C@@H]1C[C@H]2c3cc(NC(=O)Nc4ccccc4F)ccc3O[C@H]2[C@H](CO)O1)NCc1ccccn1 | i
COc1cccc(C(=O)Nc2ccc3c(c2)C(=O)N(C)[C@@H]2CC[C@H](CC(=O)N[C@@H](C)c4ccccc4)O[C@H]2CO3)c1 | i
CNC[C@H]1Oc2ccc(NS(=O)(=O)c3ccc(OC)cc3)cc2C(=O)N([C@@H](C)CO)C[C@H]1C | i
C[C@@H]1CN([C@@H](C)CO)C(=O)c2cc(C#CC3(O)CCCC3)cnc2O[C@@H]1CN(C)S(=O)(=O)c1cccc(F)c1 | i
CO[C@H]1CN(C)C(=O)c2ccc(NS(=O)(=O)CC(F)(F)F)cc2OC[C@H](C)N(Cc2nccs2)C[C@H]1C | i
c1ccc(CN2[C@@H]3CNC[C@H]2C3c2ccc(-c3ccncc3)cc2)nc1 (stereo partly drawn) | i
Cc1ccccc1-c1ccc([C@@H]2[C@@H](CO)N3C(=O)CN(C(=O)c4ccc(F)cc4)C[C@H]23)cc1 | i
CN(C)CC#Cc1ccc([C@H]2[C@H](CO)N3C(=O)CN(C(=O)c4cccnc4)C[C@@H]23)cc1 | i
COc1cccc(-c2ccc([C@H]3[C@@H](CO)N(C(=O)Cc4ccncc4)[C@H]3C#N)cc2)c1 | -4.79
Cc1ccc(S(=O)(=O)N2[C@@H]3CNC[C@H]2C3c2ccc(/C=C/c3ccccc3)cc2)cc1 (stereo partly drawn) | i
C[C@@H]1CN([C@@H](C)CO)S(=O)(=O)c2ccc(-c3ccncc3)cc2O[C@@H]1CN(C)S(C)(=O)=O | i
CCCNC(=O)N1CC2(CN(CC3CCCCC3)C2)c2c(n(C)c3cc(OC)ccc23)[C@@H]1CO | i
N#C[C@H]1[C@@H](c2ccc(C#Cc3ccccc3F)cc2)[C@H](CO)N1C(=O)C1CCC1 | i
CCC(=O)N1CCCCN2[C@H](CO)[C@@H](c3ccc(C#Cc4ccccc4)cc3)[C@H]2C1 | -3.9
CC(C)C#Cc1ccc([C@@H]2[C@H](C#N)N(C(=O)c3ccccn3)[C@H]2CO)cc1 | i
CCS(=O)(=O)Nc1ccc2c(c1)C(=O)N(C)[C@H]1CC[C@@H](CC(=O)N3CCN(C)CC3)O[C@@H]1CO2 | i
CCCC#Cc1ccc([C@H]2[C@@H](CO)N3C(=O)CN(C(=O)NCCC)C[C@@H]23)cc1 | i
N#Cc1ccc(-c2ccc([C@@H]3[C@@H](CO)N4C(=O)CN(C(=O)C5CCCC5)C[C@H]34)cc2)cc1 | i
CN(C)CC#Cc1ccc([C@@H]2[C@H](CO)N3CCCCN(C(=O)CN(C)C)C[C@@H]23)cc1 | i
CN(C)CC#Cc1ccc([C@@H]2[C@H]3CN(C(=O)CN(C)C)CCCCN3[C@H]2CO)cc1 | i
OC[C@@H]1[C@@H](c2ccc(C#Cc3ccccc3F)cc2)[C@H]2CN(CC3CCOCC3)CCCCN12 | i
CN(C)CC(=O)N1CC(=O)N2[C@H](CO)[C@@H](c3ccc(/C=C/c4ccccc4)cc3)[C@H]2C1 | -5.64
CCCN1[C@H](C(=O)OC)[C@@H](CO)[C@@H]2Cn3c(ccc(-c4cccc(OC)c4)c3=O)[C@@H]21 | i
SMILES | IDE exosite FP
CCS(=O)(=O)N1[C@H](C#N)[C@@H](c2ccc(C#CC(C)C)cc2)[C@@H]1CO | i
CO[C@@H]1CN(C)C(=O)c2cc(NC(=O)c3ccc(Oc4ccccc4)cc3)ccc2OC[C@H](C)NC[C@@H]1C | -8
COCCNC(=O)C[C@H]1CC[C@@H]2[C@H](COC[C@H](O)CN2C(=O)c2cc(Cl)cc(Cl)c2)O1 | i
O=C(Cc1ccccn1)N1CC(=O)N2[C@H](C1)[C@@H](c1ccc(C#CC3CC3)cc1)[C@@H]2CO | -3.1
N#C[C@@H]1[C@H](c2ccc(C#CC3CCCCC3)cc2)[C@@H](CO)N1C(=O)Nc1ccc(F)cc1 | i
CCC(=O)N1CCCCN2[C@H](C1)[C@@H](c1ccc(C#Cc3ccccc3)cc1)[C@@H]2CO | i
